Results as given in PubChem BioAssay (EPA / NIEHS).
“And” between values parts separate entries of the source, which are not always exact repeats. Equal values may be shown once. Inconclusive results are not listed. Some compounds were tested as several samples or in several runs, with calls that do not always agree. The source made the active and inactive calls. How the source made its calls, unless noted: active means hit-call score of the fitted dose curve at least 0.9, where 1 is the maximum; inactive means score below 0.9.

Key:
[1] = ATG_NFI_CIS: Attagene CIS-FACTORIAL HepG2 Assay for human Nuclear Factor I (NFI) (AID 2282989); conditions: HepG2 cis-regulatory reporter, NFI response element transcription; actives raise or lower the signal
Procedure, shortened: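 Read-out: reporter mRNA via RT-PCR plus capillary electrophoresis with fluorescence detection. Transiently transfected HepG2 (endogenous TF activity on cis promoters), 24 h compound exposure; gain or loss of signal fitted against DMSO.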

[2] = biological target: Myc proto-oncogene protein (Homo sapiens) (UniProt P01106); assay: ATG_Myc_CIS: Attagene CIS-FACTORIAL HepG2 Assay for human Myelocytomatosis (Myc) Proto-Oncogene Transcription Factor (AID 2282990); conditions: HepG2, Attagene cis-reporter transcription factor activity; actives raise or lower the signal
Sequence of Myc proto-oncogene protein (Homo sapiens) (P01106 whole entry, looked up): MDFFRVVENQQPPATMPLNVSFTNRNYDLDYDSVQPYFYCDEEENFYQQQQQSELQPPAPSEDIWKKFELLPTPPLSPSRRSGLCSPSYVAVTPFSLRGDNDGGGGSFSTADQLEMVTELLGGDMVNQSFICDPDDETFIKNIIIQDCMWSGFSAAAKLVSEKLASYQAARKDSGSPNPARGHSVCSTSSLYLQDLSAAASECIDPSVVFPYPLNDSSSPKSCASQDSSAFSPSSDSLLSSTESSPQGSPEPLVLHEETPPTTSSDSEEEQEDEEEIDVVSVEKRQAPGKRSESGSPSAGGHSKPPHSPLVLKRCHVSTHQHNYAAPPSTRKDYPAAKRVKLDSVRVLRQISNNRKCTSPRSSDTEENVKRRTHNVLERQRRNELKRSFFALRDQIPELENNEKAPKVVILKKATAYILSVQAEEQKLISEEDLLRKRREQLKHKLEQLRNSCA
Procedure, shortened: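 Multiplexed cis-reporter transcription in HepG2 cells after 24 h chemical treatment. Reporter mRNA measured by RT-PCR and capillary electrophoresis fluorescence; activity fitted bidirectionally against DMSO control.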

[3] = ATG_NF_kB_CIS: Attagene CIS-FACTORIAL HepG2 Assay for human Nuclear Factor Kappa B (NF-kB) (AID 2282991); conditions: HepG2 Attagene cis-factorial NF-kB reporter mRNA; actives raise or lower the signal
Procedure, shortened: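 Multiplexed cis-reporter assay in transiently transfected HepG2. 24 h treatment; RNA isolated, RT-PCR, labelled fragments resolved by CE. DMSO baseline.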

[4] = ATG_NRF2_ARE_CIS: Attagene CIS-FACTORIAL HepG2 Assay for human Nuclear Factor Erythroid 2 Related Factor 2 (NFR2) response to Antioxidant Response Elements (ARE) (AID 2282992); conditions: HepG2 Attagene ARE/NRF2 reporter, transcription factor activity; actives raise or lower the signal
Procedure, shortened: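 Endogenous transcription factor activity read out as reporter transcript levels (RT-PCR plus capillary electrophoresis, fluorescence) in transiently transfected HepG2 cells. Measured at 24 h after dosing; gain or loss of signal fitted versus DMSO.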

[5] = ATG_Oct_MLP_CIS: Attagene CIS-FACTORIAL HepG2 Assay for human Octamer-Binding Transcription Factor (Oct) (AID 2282993); conditions: HepG2 Attagene cis-factorial Oct reporter, mRNA; actives raise or lower the signal
Procedure, shortened: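 Read-out: reporter mRNA via RT-PCR plus capillary electrophoresis of 6-FAM-labelled fragments. Transiently transfected HepG2, 24 h exposure, endogenous TF activity on cis elements. Gain or loss of signal fitted relative to DMSO.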

[6] = biological target: Cellular tumor antigen p53 (Homo sapiens) (UniProt P04637); assay: ATG_p53_CIS: Attagene CIS-FACTORIAL HepG2 Assay for human p53 Transcription Factor (AID 2282994); conditions: HepG2 p53 cis-element reporter, Attagene mRNA; actives raise or lower the signal
Sequence of Cellular tumor antigen p53 (Homo sapiens) (P04637 whole entry, looked up): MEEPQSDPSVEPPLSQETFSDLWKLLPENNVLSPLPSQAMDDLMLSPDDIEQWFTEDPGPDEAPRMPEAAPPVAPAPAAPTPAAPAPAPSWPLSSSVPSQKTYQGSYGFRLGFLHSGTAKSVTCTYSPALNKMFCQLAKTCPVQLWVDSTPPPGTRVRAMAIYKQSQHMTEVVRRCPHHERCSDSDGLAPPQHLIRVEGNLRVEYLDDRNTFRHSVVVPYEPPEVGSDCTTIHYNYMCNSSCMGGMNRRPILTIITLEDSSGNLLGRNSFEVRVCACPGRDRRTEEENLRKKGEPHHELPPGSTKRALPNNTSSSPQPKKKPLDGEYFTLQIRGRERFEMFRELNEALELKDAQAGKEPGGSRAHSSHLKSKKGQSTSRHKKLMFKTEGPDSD
Procedure, shortened: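 Endogenous p53 activity read in transiently transfected HepG2 from a cis-element-driven reporter transcript after 24 h exposure. RNA reverse-transcribed, PCR-amplified, fluorescently labelled and sized by capillary electrophoresis; gain or loss fitted against DMSO baseline.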

[7] = BSK_3C_TissueFactor: BioMAP Diversity Plus: 3C Assay for Tissue Factor Biomarker Activity (AID 2282997); conditions: BioMAP 3C HUVEC, tissue factor biomarker readout; actives raise or lower the signal
Procedure, shortened: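 Tissue Factor measured by ELISA, 24 h after treatment of primary HUVEC in the BioMAP 3C setting.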

[8] = BSK_3C_uPAR: BioMAP Diversity Plus: 3C Assay for Urokinase-type plasminogen activator receptor (uPAR) Biomarker Activity (AID 2282998); conditions: BioMAP 3C HUVEC, uPAR biomarker ELISA; actives raise or lower the signal
Procedure, shortened: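 HUVEC primary cells; 24 h post-dose; uPAR by ELISA; gain or loss of signal fitted bidirectionally vs DMSO baseline.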

[9] = BSK_3C_VCAM1: BioMAP Diversity Plus: 3C Assay for Vascular cell adhesion molecule 1 (VCAM1) Biomarker Activity (AID 2282999); conditions: BioMAP 3C HUVEC, VCAM1 ELISA, cytokine-stimulated; actives raise or lower the signal
Procedure, shortened: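 Vascular primary endothelium (human umbilical vein) was exposed to chemicals and assayed 24 h later. VCAM-1 levels came from ELISA, with DMSO serving as baseline for bidirectional fitting.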

[10] = BSK_4H_Eotaxin3: BioMAP Diversity Plus: 4H Assay for Eotaxin 3 Biomarker Activity (AID 2283000); conditions: primary human endothelial cells (HUVEC); actives raise or lower the signal
Procedure, shortened: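 Eotaxin-3 (CCL26) levels were measured by ELISA in HUVEC primary cultures 24 h post-dosing. Gain or loss of signal was fitted in both directions, with DMSO serving as baseline and negative control.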

[11] = biological target: human Peroxisome Proliferator-activated Receptor delta (PPARd), PPARD (gene 5467) (UniProt Q03181); assay: ATG_PPARd_TRANS: Attagene TRANS-FACTORIAL HepG2 Assay for human Peroxisome Proliferator-activated Receptor delta (PPARd) (AID 2283002; active means hit-call score of the fitted dose curve at least 0.9, where 1 is the maximum)
Sequence of human Peroxisome Proliferator-activated Receptor delta (PPARd), PPARD (gene 5467) (Q03181 whole entry, looked up, the tested form may be a part): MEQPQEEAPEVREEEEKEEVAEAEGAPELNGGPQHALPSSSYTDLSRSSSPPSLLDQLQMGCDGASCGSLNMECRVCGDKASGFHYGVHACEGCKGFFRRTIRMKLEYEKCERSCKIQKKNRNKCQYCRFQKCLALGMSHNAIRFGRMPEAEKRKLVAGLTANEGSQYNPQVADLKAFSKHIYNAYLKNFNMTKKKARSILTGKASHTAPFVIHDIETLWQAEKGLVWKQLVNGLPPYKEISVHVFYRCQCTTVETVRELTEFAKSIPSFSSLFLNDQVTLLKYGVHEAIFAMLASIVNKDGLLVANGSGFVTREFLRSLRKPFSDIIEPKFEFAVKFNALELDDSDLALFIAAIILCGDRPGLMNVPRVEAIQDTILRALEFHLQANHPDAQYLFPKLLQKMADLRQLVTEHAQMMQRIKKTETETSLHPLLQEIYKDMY
Procedure, shortened: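 Multiplexed trans-activation format: HepG2 liver cells expressing exogenous NR-Gal4 chimeras and GAL4-UAS reporters were exposed for 24 h. Reporter mRNA was detected by RT-PCR with capillary electrophoresis fluorescence; activity fitted as gain of signal relative to DMSO.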

[12] = read-out: Intercellular Adhesion Molecule 1 (ICAM1), ICAM1 (gene 3383); assay: BSK_3C_ICAM1: BioMAP Diversity Plus: 3C Assay for Intercellular Adhesion Molecule 1 (ICAM1) Biomarker Activity (AID 2283003); conditions: primary human endothelial cells (HUVEC); actives raise or lower the signal
Procedure, shortened: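 ELISA read-out of ICAM-1; HUVEC (primary human), 3C system, 24 h post-dosing; bidirectional fit vs DMSO baseline.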

[13] = biological target: human Retinoic Acid Receptor beta (RARb), RARB (gene 5915) (UniProt P10826); assay: ATG_RARb_TRANS: Attagene TRANS-FACTORIAL HepG2 Assay for human Retinoic Acid Receptor beta (AID 2283004; active means hit-call score of the fitted dose curve at least 0.9, where 1 is the maximum)
Sequence of human Retinoic Acid Receptor beta (RARb), RARB (gene 5915) (P10826 whole entry, looked up, the tested form may be a part): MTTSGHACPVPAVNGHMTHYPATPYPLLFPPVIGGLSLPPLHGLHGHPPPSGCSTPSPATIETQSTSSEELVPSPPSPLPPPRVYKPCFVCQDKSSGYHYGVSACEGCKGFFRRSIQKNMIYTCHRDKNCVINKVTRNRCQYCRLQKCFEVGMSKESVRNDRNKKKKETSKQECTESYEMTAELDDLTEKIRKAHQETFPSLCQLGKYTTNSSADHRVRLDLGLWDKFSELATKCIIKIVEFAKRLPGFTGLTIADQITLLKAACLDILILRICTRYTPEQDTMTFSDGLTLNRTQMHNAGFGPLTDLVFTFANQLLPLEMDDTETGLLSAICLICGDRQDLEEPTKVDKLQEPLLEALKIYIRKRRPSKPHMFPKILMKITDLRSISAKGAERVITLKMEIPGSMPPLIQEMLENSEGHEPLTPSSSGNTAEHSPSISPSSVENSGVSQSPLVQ
Procedure, shortened: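 HepG2 cells were transiently transfected with GAL4-UAS reporter units that report activity of exogenous chimeric NR-Gal4 proteins, then exposed to compound for 24 h. Reporter mRNA was quantified by RT-PCR with capillary electrophoresis fluorescence, as gain of signal over DMSO.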

[14] = BSK_3C_Proliferation: Cell Proliferation Assessment in the BioMAP Diversity Plus: 3C Assay (AID 2283006); conditions: primary human endothelial cells (HUVEC);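 on AC50: potency may reflect either rise or fall in cell number versus DMSO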
Procedure, shortened: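 HUVEC, sub-confluent; 48 h chemical exposure; 10% TCA fix, 0.1% SRB stain, A560 total protein. Gain or loss of signal fitted both directions vs DMSO control.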

[15] = biological target: Peroxisome proliferator-activated receptor gamma (Homo sapiens) (UniProt P37231); assay: ATG_PPARg_TRANS: Attagene TRANS-FACTORIAL HepG2 Assay for human Peroxisome Proliferator-activated Receptor-gamma (PPARg) (AID 2283007; active means hit-call score of the fitted dose curve at least 0.9, where 1 is the maximum)
Sequence of Peroxisome proliferator-activated receptor gamma (Homo sapiens) (P37231 whole entry, looked up): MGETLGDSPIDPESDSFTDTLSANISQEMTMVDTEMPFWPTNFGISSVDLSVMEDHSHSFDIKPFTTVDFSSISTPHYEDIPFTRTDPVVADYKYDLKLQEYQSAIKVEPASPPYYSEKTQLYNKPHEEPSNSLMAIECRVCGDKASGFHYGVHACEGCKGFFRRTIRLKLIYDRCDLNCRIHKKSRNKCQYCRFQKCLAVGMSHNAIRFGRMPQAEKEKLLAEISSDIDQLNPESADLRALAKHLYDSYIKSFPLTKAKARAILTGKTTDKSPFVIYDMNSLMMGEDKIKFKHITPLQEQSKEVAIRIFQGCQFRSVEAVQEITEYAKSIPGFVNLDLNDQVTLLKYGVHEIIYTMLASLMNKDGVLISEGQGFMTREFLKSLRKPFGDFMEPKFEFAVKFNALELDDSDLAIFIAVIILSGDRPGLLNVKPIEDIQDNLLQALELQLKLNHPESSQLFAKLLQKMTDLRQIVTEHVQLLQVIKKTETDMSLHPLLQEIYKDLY
Procedure, shortened: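 Human hepatoma HepG2, transient MRTU transfection, 24 h treatment. mRNA reporter signal by RT-PCR plus capillary electrophoresis, fluorescence detection; fitted for increase over DMSO negative control.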

[16] = biological target: Nuclear receptor subfamily 1 group I member 2 (Homo sapiens) (UniProt O75469); assay: ATG_PXR_TRANS: Attagene TRANS-FACTORIAL HepG2 Assay for human Pregnane X Receptor (PXR) (AID 2283008; active means hit-call score of the fitted dose curve at least 0.9, where 1 is the maximum)
Sequence of Nuclear receptor subfamily 1 group I member 2 (Homo sapiens) (O75469 whole entry, looked up, the tested form may be a part): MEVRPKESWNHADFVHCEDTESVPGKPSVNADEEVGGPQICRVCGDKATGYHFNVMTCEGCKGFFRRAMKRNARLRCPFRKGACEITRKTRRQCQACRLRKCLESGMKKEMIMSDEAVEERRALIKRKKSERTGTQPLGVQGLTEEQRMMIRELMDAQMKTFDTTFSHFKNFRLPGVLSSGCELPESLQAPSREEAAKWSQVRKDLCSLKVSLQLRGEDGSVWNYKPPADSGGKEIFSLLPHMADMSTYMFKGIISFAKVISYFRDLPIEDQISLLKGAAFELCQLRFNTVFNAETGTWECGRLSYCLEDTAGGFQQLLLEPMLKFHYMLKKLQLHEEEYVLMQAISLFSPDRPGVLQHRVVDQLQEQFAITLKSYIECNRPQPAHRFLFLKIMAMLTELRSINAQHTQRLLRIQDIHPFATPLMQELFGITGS
Procedure, shortened: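 Transactivation by exogenous PXR–GAL4 fusion measured as reporter transcript induction after 24 h compound treatment of transfected human HepG2 cells. Read-out via RT-PCR and capillary electrophoresis of labelled fragments, fitted upward relative to DMSO.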

[17] = biological target: human RAR-related Orphan Receptor gamma (RORg), RORC (gene 6097) (UniProt P51449); assay: ATG_RORg_TRANS: Attagene TRANS-FACTORIAL HepG2 Assay for human RAR-related Orphan Receptor gamma (RORg) (AID 2283011; active means hit-call score of the fitted dose curve at least 0.9, where 1 is the maximum)
Sequence of human RAR-related Orphan Receptor gamma (RORg), RORC (gene 6097) (P51449 whole entry, looked up, the tested form may be a part): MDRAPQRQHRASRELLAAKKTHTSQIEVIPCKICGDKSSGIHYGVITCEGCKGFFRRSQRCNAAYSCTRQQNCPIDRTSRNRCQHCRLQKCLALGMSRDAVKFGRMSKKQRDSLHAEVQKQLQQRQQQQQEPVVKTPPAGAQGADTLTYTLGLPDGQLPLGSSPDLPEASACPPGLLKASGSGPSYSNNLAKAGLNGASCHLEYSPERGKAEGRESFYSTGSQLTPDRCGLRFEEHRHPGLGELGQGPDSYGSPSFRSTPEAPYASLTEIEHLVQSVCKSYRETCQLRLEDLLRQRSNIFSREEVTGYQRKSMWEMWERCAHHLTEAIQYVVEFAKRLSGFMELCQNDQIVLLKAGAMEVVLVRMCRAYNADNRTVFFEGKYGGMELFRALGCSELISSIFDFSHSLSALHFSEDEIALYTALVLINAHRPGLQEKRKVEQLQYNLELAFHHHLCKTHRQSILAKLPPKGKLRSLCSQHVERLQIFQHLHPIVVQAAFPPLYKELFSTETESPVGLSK
Procedure, shortened: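 HepG2 cells transiently transfected with GAL4-UAS reporter units and chimeric RORg-Gal4 construct; after 24 h chemical exposure, reporter mRNA measured by RT-PCR with fluorescent capillary electrophoresis, gain of signal fitted against DMSO.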

[18] = biological target: Retinoic acid receptor RXR-alpha (Homo sapiens) (UniProt P19793); assay: ATG_RXRa_TRANS: Attagene TRANS-FACTORIAL HepG2 Assay for human Retinoid X Receptor alpha (RXRa) (AID 2283012; active means hit-call score of the fitted dose curve at least 0.9, where 1 is the maximum)
Sequence of Retinoic acid receptor RXR-alpha (Homo sapiens) (P19793 whole entry, looked up, the tested form may be a part): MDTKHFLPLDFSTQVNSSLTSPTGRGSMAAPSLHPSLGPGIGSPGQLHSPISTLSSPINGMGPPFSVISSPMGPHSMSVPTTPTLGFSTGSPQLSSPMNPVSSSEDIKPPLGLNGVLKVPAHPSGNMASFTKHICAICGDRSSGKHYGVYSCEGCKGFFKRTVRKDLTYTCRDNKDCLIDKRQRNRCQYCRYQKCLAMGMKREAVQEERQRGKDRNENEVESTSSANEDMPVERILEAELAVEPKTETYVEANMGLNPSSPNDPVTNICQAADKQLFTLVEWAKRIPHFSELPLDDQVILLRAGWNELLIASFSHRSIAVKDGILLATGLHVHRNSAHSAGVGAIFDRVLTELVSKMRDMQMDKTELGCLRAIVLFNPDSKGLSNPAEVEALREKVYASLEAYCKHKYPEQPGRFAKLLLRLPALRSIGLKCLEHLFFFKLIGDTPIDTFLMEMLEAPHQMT
Procedure, shortened: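 Read-out: fluorescent reporter-transcript fragments quantified by capillary electrophoresis after RT-PCR. Transiently transfected HepG2 cells carrying GAL4-UAS reporters and NR-GAL4 chimeras were exposed to chemical for 24 h; activity scored as increase over DMSO.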

[19] = biological target: human Retinoic Acid Receptor gamma (RARg), RARG (gene 5916) (UniProt P13631); assay: ATG_RARg_TRANS: Attagene TRANS-FACTORIAL HepG2 Assay for human Retinoic Acid Receptor gamma (RARg) (AID 2283009; active means hit-call score of the fitted dose curve at least 0.9, where 1 is the maximum)
Sequence of human Retinoic Acid Receptor gamma (RARg), RARG (gene 5916) (P13631 whole entry, looked up, the tested form may be a part): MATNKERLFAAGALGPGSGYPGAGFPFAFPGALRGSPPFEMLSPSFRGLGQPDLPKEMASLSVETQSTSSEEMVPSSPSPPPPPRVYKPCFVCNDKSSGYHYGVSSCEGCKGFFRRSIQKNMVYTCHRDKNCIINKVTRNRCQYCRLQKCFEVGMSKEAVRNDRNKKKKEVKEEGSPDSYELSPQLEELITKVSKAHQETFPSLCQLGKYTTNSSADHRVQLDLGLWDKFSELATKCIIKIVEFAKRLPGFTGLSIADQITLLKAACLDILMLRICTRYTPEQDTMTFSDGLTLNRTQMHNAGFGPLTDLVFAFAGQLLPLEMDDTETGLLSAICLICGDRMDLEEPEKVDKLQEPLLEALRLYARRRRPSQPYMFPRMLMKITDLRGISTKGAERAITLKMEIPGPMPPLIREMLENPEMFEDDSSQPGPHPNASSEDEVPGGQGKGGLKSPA
Procedure, shortened: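 Readout: reporter transcript levels via RT-PCR, 6-FAM primer-extension labelling, HpaI digestion and capillary electrophoresis. Cells: HepG2 carrying transfected RARg-GAL4 chimera plus UAS reporter set. Dosing 24 h; DMSO negative control.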

[20] = biological target: human Peroxisome Proliferator-activated Receptor alpha (PPARa), PPARA (gene 5465) (UniProt Q07869); assay: ATG_PPARa_TRANS: Attagene TRANS-FACTORIAL HepG2 Assay for human Peroxisome Proliferator-activated Receptor alpha (PPARa) (AID 2283001; active means hit-call score of the fitted dose curve at least 0.9, where 1 is the maximum)
Sequence of human Peroxisome Proliferator-activated Receptor alpha (PPARa), PPARA (gene 5465) (Q07869 whole entry, looked up, the tested form may be a part): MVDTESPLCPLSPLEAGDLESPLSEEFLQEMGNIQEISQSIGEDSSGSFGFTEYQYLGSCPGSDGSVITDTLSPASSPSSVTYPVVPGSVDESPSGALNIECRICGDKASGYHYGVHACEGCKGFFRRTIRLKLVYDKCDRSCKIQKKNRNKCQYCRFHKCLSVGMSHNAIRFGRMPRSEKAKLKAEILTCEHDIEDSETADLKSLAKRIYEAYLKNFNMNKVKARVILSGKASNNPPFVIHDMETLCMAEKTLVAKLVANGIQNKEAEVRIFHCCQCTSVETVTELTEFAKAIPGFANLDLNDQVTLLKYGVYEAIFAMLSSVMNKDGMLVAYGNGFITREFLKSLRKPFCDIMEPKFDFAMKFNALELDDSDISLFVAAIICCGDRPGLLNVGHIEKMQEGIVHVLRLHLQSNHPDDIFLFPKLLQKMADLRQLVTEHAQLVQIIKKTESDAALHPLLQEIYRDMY
Procedure, shortened: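 Exposure: 24 h, transiently transfected HepG2 cells. Endpoint: GAL4-UAS reporter mRNA, RT-PCR with capillary electrophoresis fluorescence. Baseline: DMSO; increases fitted.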

Measured: AC50

C[C@]12CC[C@@H]3c4ccc(O)cc4C[C@@H](CCCCCCCCCS(=O)CCCC(F)(F)C(F)(F)F)[C@H]3[C@@H]1CC[C@@H]2O (stereo partly drawn)
active: [14] 2.05 µM | [16] 494 nM [middle of 4 runs]
not listed: [19] | [20]
inactive: all other assays above

COc1nc(C)nc(NC(=O)NS(=O)(=O)c2ccccc2OCCCl)n1
inactive: [1] | [2] | [3] | [4] | [5] | [6] | [7] | [8] | [9] | [10] | [11] | [12] | [14] | [15] | [16] | [19]
active: [4] 6.85 µM | [16] 40 µM

c1ccc(Nc2ccccc2)cc1
active: [4] 123 µM and 30.4 µM | [5] 50 µM | [15] 50 µM
inactive: [1] | [2] | [3] | [5] | [6] | [7] | [8] | [9] | [10] | [20] | [11] | [12] | [13] | [14] | [16]

CCCCOC(=O)C(C)Oc1ccc(Oc2ccc(C(F)(F)F)cn2)cc1 (stereo not drawn)
not listed: [18] | [19]
inactive: all other assays above

CCCCC(CC)CN1C(=O)C2C3C=CC(C3)C2C1=O (stereo not drawn)
active: [4] 16.7 µM | [5] 17.4 µM | [8] 32.2 µM | [14] 31.2 µM | [15] 50 µM | [16] 14.6 µM
not listed: [13] | [17] | [18] | [19] | [20]
inactive: all other assays above

CC(=O)S[C@@H]1CC2=CC(=O)CC[C@]2(C)[C@H]2CC[C@@]3(C)[C@@H](CC[C@@]34CCC(=O)O4)[C@H]12
inactive: [1] | [2] | [4] | [5] | [6] | [20] | [11] | [12] | [15] | [16] | [17] | [18]
active: [2] 7.76 µM | [4] 100 µM | [5] 15 µM | [6] 27.6 µM [middle of 4 runs] | [7] 16.1 µM | [8] 27.8 µM | [9] 29.5 µM | [10] 36.5 µM | [14] 28 µM
